Our source for the residual activity values is ChEMBL document CHEMBL2218924, “A broad activity screen in support of a chemogenomic map for kinase signalling research and drug discovery” (Biochem J, 2013).

Molecules are shown by their SMILES.

Assay [1] concerns the target Tyrosine-protein kinase SYK (Homo sapiens) (UniProt P43405). Conditions: at 10 µM.
For assay [2], the target named is T1, Mitogen-activated protein kinase kinase kinase 7 (Homo sapiens) (UniProt O43318).
T1 sequence (whole entry): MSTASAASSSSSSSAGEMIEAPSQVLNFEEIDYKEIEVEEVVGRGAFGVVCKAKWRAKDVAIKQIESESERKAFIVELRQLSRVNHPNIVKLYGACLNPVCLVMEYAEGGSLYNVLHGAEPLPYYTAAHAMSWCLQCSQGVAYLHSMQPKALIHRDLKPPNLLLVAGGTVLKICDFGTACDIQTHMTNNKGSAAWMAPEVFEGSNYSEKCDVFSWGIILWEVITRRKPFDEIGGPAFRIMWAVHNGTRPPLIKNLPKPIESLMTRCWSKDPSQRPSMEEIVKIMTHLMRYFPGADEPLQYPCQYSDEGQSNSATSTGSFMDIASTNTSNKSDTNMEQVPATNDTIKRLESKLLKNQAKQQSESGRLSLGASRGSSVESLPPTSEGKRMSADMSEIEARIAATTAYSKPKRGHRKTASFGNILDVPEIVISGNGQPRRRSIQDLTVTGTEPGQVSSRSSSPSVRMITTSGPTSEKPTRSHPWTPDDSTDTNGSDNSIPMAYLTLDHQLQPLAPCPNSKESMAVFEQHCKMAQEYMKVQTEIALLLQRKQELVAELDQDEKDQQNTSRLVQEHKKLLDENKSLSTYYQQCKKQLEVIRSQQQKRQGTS
Conditions: at 1 µM.

Assay [3] addresses T1, Mitogen-activated protein kinase kinase kinase 7 (Homo sapiens). Particulars: at 10 µM.
Assay [4] addresses T2, Serine/threonine-protein kinase TAO1 (Homo sapiens) (UniProt Q7L7X3).
T2 sequence (whole entry): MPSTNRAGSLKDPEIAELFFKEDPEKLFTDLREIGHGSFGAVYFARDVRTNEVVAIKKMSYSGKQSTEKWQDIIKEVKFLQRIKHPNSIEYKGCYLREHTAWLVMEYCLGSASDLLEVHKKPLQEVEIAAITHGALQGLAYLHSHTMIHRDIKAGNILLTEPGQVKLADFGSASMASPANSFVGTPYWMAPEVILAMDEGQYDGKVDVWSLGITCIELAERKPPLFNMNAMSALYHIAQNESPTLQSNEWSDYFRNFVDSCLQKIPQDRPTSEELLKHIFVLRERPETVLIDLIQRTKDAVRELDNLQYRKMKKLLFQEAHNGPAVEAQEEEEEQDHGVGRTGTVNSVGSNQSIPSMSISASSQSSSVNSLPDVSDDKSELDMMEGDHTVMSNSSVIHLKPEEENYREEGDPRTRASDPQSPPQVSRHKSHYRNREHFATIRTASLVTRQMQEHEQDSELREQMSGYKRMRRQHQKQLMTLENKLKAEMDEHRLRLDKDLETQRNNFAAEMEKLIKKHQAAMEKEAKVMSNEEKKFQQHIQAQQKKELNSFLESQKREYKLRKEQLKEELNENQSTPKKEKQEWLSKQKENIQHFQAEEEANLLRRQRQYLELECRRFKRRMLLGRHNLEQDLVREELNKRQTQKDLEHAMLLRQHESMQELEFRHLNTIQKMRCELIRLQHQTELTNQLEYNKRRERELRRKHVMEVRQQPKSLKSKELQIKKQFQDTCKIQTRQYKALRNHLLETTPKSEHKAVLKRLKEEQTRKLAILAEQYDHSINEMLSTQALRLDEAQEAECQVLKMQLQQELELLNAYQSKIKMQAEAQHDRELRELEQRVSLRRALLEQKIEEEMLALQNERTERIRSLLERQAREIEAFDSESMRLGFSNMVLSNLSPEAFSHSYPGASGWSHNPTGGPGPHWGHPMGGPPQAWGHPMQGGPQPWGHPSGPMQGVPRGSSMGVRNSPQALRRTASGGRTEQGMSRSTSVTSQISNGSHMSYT
Conditions: at 1 µM.

The target in assay [5] is T2, Serine/threonine-protein kinase TAO1 (Homo sapiens). Particulars: at 10 µM.
For assay [6], the target named is T3, Serine/threonine-protein kinase TAO2 (Homo sapiens) (UniProt Q9UL54).
T3 sequence (whole entry): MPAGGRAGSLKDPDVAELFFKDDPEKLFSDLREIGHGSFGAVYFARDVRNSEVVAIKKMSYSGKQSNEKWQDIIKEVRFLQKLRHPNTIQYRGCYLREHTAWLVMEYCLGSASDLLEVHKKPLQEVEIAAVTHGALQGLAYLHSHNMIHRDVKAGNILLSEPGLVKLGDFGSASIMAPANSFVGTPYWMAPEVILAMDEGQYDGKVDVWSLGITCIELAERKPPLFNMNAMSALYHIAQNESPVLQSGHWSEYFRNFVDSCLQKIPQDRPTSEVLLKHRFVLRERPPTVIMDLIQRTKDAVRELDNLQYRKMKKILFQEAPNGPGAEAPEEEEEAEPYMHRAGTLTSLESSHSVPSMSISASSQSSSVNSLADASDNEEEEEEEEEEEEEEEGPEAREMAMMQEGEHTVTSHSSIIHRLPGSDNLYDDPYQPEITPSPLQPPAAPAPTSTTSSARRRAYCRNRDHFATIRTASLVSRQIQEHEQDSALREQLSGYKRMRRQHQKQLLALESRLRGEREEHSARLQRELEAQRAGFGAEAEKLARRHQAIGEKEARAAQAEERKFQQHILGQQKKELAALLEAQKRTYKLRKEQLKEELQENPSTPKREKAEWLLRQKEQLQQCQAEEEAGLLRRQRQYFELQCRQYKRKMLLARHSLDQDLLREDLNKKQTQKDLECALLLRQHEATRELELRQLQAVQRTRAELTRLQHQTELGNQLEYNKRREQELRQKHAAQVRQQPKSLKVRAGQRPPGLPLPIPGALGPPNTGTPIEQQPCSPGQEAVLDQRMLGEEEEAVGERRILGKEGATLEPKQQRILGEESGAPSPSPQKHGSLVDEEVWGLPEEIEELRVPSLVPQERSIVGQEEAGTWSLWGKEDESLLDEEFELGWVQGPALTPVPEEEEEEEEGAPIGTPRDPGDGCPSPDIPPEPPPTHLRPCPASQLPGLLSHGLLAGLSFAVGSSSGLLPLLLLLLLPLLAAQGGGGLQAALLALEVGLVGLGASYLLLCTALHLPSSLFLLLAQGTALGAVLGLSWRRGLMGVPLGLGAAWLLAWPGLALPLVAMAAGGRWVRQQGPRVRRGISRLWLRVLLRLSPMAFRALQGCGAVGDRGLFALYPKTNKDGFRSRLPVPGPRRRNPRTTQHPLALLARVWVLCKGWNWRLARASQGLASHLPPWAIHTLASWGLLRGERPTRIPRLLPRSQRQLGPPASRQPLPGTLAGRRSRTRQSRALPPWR
Conditions: at 1 µM.

For assay [7], the target named is T3, Serine/threonine-protein kinase TAO2 (Homo sapiens). Conditions: at 10 µM.
The target of assay [8] is T4, Serine/threonine-protein kinase TAO3 (Homo sapiens) (UniProt Q9H2K8).
T4 sequence (whole entry): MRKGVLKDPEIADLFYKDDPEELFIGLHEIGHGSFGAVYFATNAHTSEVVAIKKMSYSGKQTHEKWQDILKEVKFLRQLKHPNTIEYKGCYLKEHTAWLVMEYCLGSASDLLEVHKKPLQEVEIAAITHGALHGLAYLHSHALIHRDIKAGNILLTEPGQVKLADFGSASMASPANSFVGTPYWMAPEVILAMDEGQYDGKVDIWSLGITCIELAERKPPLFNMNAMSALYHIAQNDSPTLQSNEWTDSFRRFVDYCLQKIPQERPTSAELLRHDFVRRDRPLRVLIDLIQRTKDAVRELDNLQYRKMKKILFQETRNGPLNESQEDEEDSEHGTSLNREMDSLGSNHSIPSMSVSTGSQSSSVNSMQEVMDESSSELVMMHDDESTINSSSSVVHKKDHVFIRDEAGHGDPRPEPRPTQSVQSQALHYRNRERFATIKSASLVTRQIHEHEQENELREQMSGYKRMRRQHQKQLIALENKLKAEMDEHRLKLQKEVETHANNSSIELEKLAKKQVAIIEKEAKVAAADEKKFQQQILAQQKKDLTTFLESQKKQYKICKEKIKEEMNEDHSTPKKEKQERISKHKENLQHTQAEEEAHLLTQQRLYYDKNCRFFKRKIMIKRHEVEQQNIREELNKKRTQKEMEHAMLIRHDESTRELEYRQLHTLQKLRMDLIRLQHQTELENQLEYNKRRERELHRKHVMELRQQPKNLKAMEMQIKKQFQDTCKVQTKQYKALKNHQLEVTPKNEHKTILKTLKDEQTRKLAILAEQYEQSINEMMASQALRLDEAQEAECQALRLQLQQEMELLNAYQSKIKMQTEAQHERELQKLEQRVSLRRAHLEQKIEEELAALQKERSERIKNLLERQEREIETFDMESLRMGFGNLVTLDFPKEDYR
Conditions: at 1 µM.

The target in assay [9] is T4, Serine/threonine-protein kinase TAO3 (Homo sapiens). Conditions: at 10 µM.
Assay [10] has as its target T5, Serine/threonine-protein kinase TBK1 (Homo sapiens) (UniProt Q9UHD2).
T5 sequence (whole entry): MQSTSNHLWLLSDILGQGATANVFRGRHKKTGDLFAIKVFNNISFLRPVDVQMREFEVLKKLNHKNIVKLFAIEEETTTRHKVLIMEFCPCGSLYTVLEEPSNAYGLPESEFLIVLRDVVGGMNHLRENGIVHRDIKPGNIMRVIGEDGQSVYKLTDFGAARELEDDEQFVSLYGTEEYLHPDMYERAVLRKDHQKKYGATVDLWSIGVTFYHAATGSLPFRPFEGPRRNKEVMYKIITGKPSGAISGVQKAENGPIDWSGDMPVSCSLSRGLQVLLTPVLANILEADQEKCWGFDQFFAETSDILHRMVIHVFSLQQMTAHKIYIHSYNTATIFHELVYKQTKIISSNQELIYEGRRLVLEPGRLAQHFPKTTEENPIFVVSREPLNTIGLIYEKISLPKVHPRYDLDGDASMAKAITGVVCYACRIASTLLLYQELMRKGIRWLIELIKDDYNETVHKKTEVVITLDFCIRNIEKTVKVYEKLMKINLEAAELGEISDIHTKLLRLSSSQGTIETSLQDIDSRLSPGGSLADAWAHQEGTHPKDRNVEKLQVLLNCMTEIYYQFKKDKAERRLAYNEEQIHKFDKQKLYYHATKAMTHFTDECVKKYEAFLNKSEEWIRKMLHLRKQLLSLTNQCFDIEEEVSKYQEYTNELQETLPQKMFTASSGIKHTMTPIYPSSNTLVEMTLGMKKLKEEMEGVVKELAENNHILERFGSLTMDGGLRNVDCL
Conditions: at 1 µM.

Consider `Cc1nc2cc3nc(-c4cccs4)cnc3cc2n1C`, for which the residual activity was determined as 93% in assay [1]; 96% in assay [2]; 100% in assay [3]; 111% in assay [4]; 100% in assay [5]; 113% in [6]. The residual activity in assay [7] is 98%; in assay [8], 98%; in assay [9], 95%; in assay [10], 105%.
